Screens as filed in PubChem.
MEP2-GFP yeast = modulators of TOR pathway MEP2-GFP in S. cerevisiae | 330,000 compounds, 0.51% hits | S. cerevisiae MEP2-GFP strain, flow cytometry GFP, 3 h; 100% = DMSO control level | AID 2016 | GFP response vs DMSO, % at 10 µM;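 active means GFP response versus DMSO above a set limit, roughly screen mean plus 3 SD, cut at about 180% in these data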;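 further: median GFP fluorescence of the barcode-gated MEP2-GFP cells per well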
LAP4-GFP MLPCN = modulators of TOR pathway LAP4-GFP in S. cerevisiae; 320,000 compounds, 0.34% hits; AID 2023; S. cerevisiae LAP4-GFP multiplex, flow cytometry GFP, 3 h; median GFP as percent of DMSO wells; GFP response vs DMSO, % at 10 µM;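 active means GFP response vs DMSO above a set limit, about the screen mean plus 3 SD, cut at about 150% in these data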
AGP1-GFP MLPCN = alters AGP1-GFP fluorescence in TOR pathway yeast screen; AID 2066; 320,000 compounds, 0.02% hits; GFP response vs DMSO, % at 10 µM; S. cerevisiae AGP1-GFP multiplex flow cytometry, 3 h; GFP as percent of DMSO wells;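 active means GFP response relative to DMSO above a set limit, near screen average plus 3 SD, cut at about 150% in these data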;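 further: median GFP channel fluorescence of the gated AGP1 strain per well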
CIT2-GFP yeast = alters CIT2-GFP fluorescence in TOR pathway yeast screen. AID 2029. S. cerevisiae CIT2-GFP strain, flow cytometry, 3 h; 100 means same as DMSO wells. GFP response vs DMSO, % at 10 µM. 320,000 compounds, 0.065% hits;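 active means GFP response relative to DMSO above a set limit, near the screen mean plus 3 SD, cut at about 150% in these data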;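 further: ratio of well median GFP fluorescence to mean of DMSO wells on the plate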
RPL19A TOR yeast = yeast TOR pathway RPL19A-GFP modulation; S. cerevisiae RPL19A-GFP strain, flow cytometry, 3 h; active compounds read low; percent response vs DMSO, % at 10 µM; 330,000 compounds, 0.3% hits;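 active means percent response vs DMSO below 50%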;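 further: median channel GFP fluorescence of the barcoded RPL19A-GFP strain; ratio of sample median GFP to plate DMSO average so 100% = DMSO; lower means less RPL19A-GFP as with rapamycin TOR inhibition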
LAP4 cherry2 = reconfirmed LAP4-GFP TOR pathway modulator in yeast. shares compounds with LAP4-GFP MLPCN. S. cerevisiae LAP4-GFP strain, flow cytometry GFP, 3 h. GFP response vs DMSO, % at 10 µM. 590 compounds, 20% hits. AID 2621;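 active means GFP signal as percent of the solvent control above about 150%, meaning raised reporter expression, limit read from the data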;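 further: ratio of well median GFP fluorescence to plate DMSO mean so 100% = DMSO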
MEP2-GFP pick2 = reconfirmed MEP2-GFP TOR pathway modulator in yeast. shares compounds with LAP4-GFP MLPCN. S. cerevisiae MEP2-GFP strain, flow cytometry GFP, 3 h. GFP response vs DMSO, % at 10 µM. 590 compounds, 10% hits. AID 2622;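 active means GFP signal above 150% of the solvent control wells, that is a rise of more than half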;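 further: median channel GFP fluorescence of all gated yeast cells per well; ratio of median GFP to plate DMSO average so 100% = DMSO level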
RPL19A-GFP pick2 = yeast RPL19A-GFP TOR reporter modulation, second cherry pick; shares compounds with LAP4-GFP MLPCN; S. cerevisiae RPL19A-GFP strain, flow cytometry GFP, 3 h; active compounds read low; 100% means same as DMSO wells; GFP response vs DMSO, % at 10 µM; 590 compounds, 3% hits; AID 2623;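 active means under 65% GFP response relative to DMSO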;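 further: median GFP channel fluorescence per well over the all cells gate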
CIT2-GFP pick2 = second confirmation of modulators of TOR reporter CIT2-GFP in yeast | shares compounds with LAP4-GFP MLPCN | S. cerevisiae CIT2-GFP strain, flow cytometry GFP, 3 h; DMSO control wells read 100% | GFP response vs DMSO, % at 10 µM | 590 compounds, 8% hits | AID 2624;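 active means GFP response vs DMSO above about 150%, limit read from the data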;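 further: median green fluorescence per well over all gated yeast cells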
AGP1-GFP pick2 = yeast AGP1-GFP TOR reporter modulation, second cherry pick; shares compounds with LAP4-GFP MLPCN; S. cerevisiae AGP1-GFP strain, flow cytometry GFP, 3 h; percent response vs DMSO, % at 10 µM; 590 tested, under 10 active; AID 2643;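 active means over 150 percent of DMSO response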;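 further: median GFP channel fluorescence over all cells without mother daughter split; sample median GFP divided by mean DMSO control so 100% equals DMSO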
Yeast autofluor = yeast s288c autofluorescence artifact, counter-screen | shares compounds with LAP4-GFP MLPCN | S. cerevisiae s288c, 520 nm autofluorescence, flow cytometry, 3 h; active compounds read high; zero means same as solvent-only cells | fluorescence change (kMESF span) at 33 µM | 610 tested, under 10 active;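 active means fluorescence span over the dose series, or activity score, above about 33, limit read from the data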
s288c autofl DR = TOR screen hit shows autofluorescence in yeast s288c. shares compounds with LAP4-GFP MLPCN. S. cerevisiae s288c parental, compound autofluorescence, flow cytometry, 3 h. fluorescence change (span) at 33 µM. 110 tested, under 10 active. AID 488829;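 active means fluorescence change span, or the activity score built from it, above 25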
TORC1 bypass gr = stops wildtype yeast growth while TORC1 bypass cells still grow | shares compounds with LAP4-GFP MLPCN | S. cerevisiae BY4741 spot growth rating, 48-72 h; active compounds read low | growth rating (0-3) at 30 µM | 120 tested, under 10 active | AID 504456;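 active means growth rating at most 1 for wild type yeast while the TORC1 bypass strain still grows fully, rated 3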
Starred values were filed as active, the others as inactive; nt = not tested or not shown. This is a sample that favours compounds with a hit; in the whole collection about 0.89% have one here.

SMILES | MEP2-GFP yeast | LAP4-GFP MLPCN | AGP1-GFP MLPCN | CIT2-GFP yeast | RPL19A TOR yeast | Yeast autofluor | s288c autofl DR | TORC1 bypass gr | others
O=C(Nc1ccc2c(c1)OCO2)C1CCN(S(=O)(=O)c2ccc3c(c2)OCCO3)CC1 | 98 | 98 | 108 | 105 | 100 | nt | nt | nt
CC(C)[C@]1(c2ccc(Cl)cc2)ON(c2ccccc2C(F)(F)F)C1=O | 99 | 107 | 100 | 106 | 96 | -0.1 | nt | nt | LAP4 cherry2=102;MEP2-GFP pick2=94;RPL19A-GFP pick2=101;CIT2-GFP pick2=106;AGP1-GFP pick2=100
O=C(NC(=S)NNC(=O)[C@H]1C[C@@H]1c1ccccc1)c1cccc(F)c1 | 101 | 153* | 102 | 96 | 89 | 1.3 | nt | nt
COC(=O)CCS(=O)(=O)c1nc(-c2ccccc2)cc(C(F)(F)F)n1 | 183* | 156* | 149 | 102 | 101 | 1 | 0.08 | 3
CC1CN(c2nc3ccccc3nc2SCC(=O)Nc2ccc(F)cc2)CC(C)O1 (stereo unspecified) | 98 | 119 | 108 | 119 | 105 | nt | nt | nt
CC(=O)C(Cl)C(=O)Nc1ccccc1 (stereo unspecified) | nt | nt | nt | nt | nt | nt | nt | nt | LAP4 cherry2=120;MEP2-GFP pick2=121;RPL19A-GFP pick2=103;CIT2-GFP pick2=123;AGP1-GFP pick2=112
O=C(CS(=O)c1ccccc1[N+](=O)[O-])Oc1ccc(Br)cc1 (stereo unspecified) | 92 | 170* | 100 | 92 | 91 | 0.71 | nt | nt
COc1ccc(OCC(=O)NNC(=S)NC(=O)C2CCCCC2)cc1 | 127 | 170* | 104 | 116 | 106 | 2.4 | nt | nt | LAP4 cherry2=240*;MEP2-GFP pick2=140;RPL19A-GFP pick2=113;CIT2-GFP pick2=155*;AGP1-GFP pick2=106
O=S(=O)(c1ccc(F)cc1)c1snnc1-c1ccccc1 | 100 | 131 | 100 | nt | 93 | nt | nt | nt | LAP4 cherry2=122;MEP2-GFP pick2=96;RPL19A-GFP pick2=97;CIT2-GFP pick2=108;AGP1-GFP pick2=94
COc1cccc(CC(NC(C)=O)C(=O)NC2CCN(c3nnnn3-c3ccccc3)CC2)c1 (stereo unspecified) | 102 | 98 | 108 | 109 | 100 | nt | nt | nt
CCN(CC)c1ccc(/C=C2/C(=O)c3ccc(C(=O)O)cc3C2=O)cc1 | 365* | 298* | 124 | 231* | 134 | 21 | nt | nt | LAP4 cherry2=285*;MEP2-GFP pick2=377*;RPL19A-GFP pick2=119;CIT2-GFP pick2=250*;AGP1-GFP pick2=110
Oc1ccc(CNc2ccc(F)cc2)c2cccnc12 | 109 | 84 | 107 | 102 | 106 | nt | nt | nt
COc1cc(C(=O)NNC(=O)CNC(=O)C2CCCCC2)ccc1OC(C)C | 95 | 90 | 95 | 98 | 99 | nt | nt | nt
O=C1C=C(Nc2ccc(Cl)cc2)C(=O)N1c1ccc(Cl)cc1 | 100 | 98 | 96 | 101 | 101 | 0.2 | nt | nt | LAP4 cherry2=96;MEP2-GFP pick2=96;RPL19A-GFP pick2=99;CIT2-GFP pick2=104;AGP1-GFP pick2=97
CCOc1ccc(N/N=C(/C#N)C(N)=O)cc1 | 228* | 210* | 119 | 106 | 78 | 7 | nt | nt
CNc1nc(N)c([N+](=O)[O-])c(NCc2ccco2)n1 | nt | nt | nt | nt | nt | nt | 0 | 3
Cc1ccc(NC(=O)CCc2ccccc2)cc1S(=O)(=O)N1CCOCC1 | 109 | 151* | 111 | 88 | 88 | 0 | nt | nt | LAP4 cherry2=101;MEP2-GFP pick2=100;RPL19A-GFP pick2=99;CIT2-GFP pick2=102;AGP1-GFP pick2=99
O=C(NC(=S)NNC(=O)c1cnccn1)c1ccc(F)cc1 | 109 | 232* | 80 | 91 | 102 | 0.61 | 0.49 | 3
Cc1ccc(C2=NN(S(C)(=O)=O)C(c3ccc4c(c3)OCO4)C2)cc1 (stereo unspecified) | 106 | 105 | 99 | 128 | 108 | 4.6 | nt | nt
CC1Cc2ccccc2N1S(=O)(=O)c1cccc(C(=O)N2CCN(c3ncccn3)CC2)c1 (stereo unspecified) | 94 | 99 | 88 | 90 | 93 | nt | nt | nt
CC(=O)NN1C(=O)/C(=C/c2ccc(Br)o2)SC1=S | 187* | 120 | 104 | 135 | 105 | 11 | nt | nt
